# Pf Dd2 growth – Plasmodium falciparum Dd2 growth inhibition; P. falciparum Dd2 growth, SYBR Green, 72 h; Potency, µM (titrated, usually from 28.9 µM), usual class: inhibitors; 120,000 tested, 4.3% active; AID 1347417; active means well fitted inhibition curve with a large enough effect; further: nearly all actives have a fitted effect of over 65% in size
#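 Readout: SYBR Green fluorescence, 485 nm excitation, 535 nm emission, after ~16 h lysis at 37C. Before that, Dd2-infected red cells (2.5% hematocrit) grew 72 h with compound, 29 uM top final concentration.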
# Hits are given with their value; n = inactive; [ ] = dose if it differs, or a comment. The sample as a whole holds a higher share of hits than the screen did.
SMILES,Pf Dd2 growth
Cc1noc([C@@H]2C[C@H](NC(=O)c3ccc(C#N)cc3)CN2C)n1,n
Cc1cc2nn(-c3ccc(F)cc3)nc2cc1NC(=O)c1cc(Cl)ccc1Cl,n
CCCN1CC2(CCN(C)CC2)CC1C(=O)N(C)Cc1nnc(C)o1 (stereo not drawn),n
CCc1ccccc1NC(=O)CSc1nc(-c2ccccc2OC)nc2c1Cc1c(CO)cnc(C)c1O2,n
NC(=O)CN1C(=O)[C@@H]2CN(C(=O)c3ccccc3)CCN2C1=O,n
Cc1cn2nnc(C(=O)NC3CCCCCC3)c2c(=O)[nH]1,n
CC(=O)Nc1ccc(NC(=O)c2cc3sc(C)c(CN4CCCCC4)c3[nH]2)cc1,2.24µM
COC(=O)c1ccc2nc(C[C@@H]3C[C@@H](C(C)C)[C@H](CNC(=O)CC4(CC(=O)O)CCCC4)C=C3C)[nH]c2c1,n
Cc1noc(-c2ccn3c(CNC(=O)c4ccccc4F)nnc3c2)n1,n
O=C1CN(Cc2ccc(-c3ccsc3)cc2)CCN1c1cc(Cl)ncn1,n
COc1ccc(NC(=O)c2nc(C(O)c3ccccc3)oc2C)cn1 (stereo not drawn),n
CC(C)c1ccc(CN2CC(COc3ccccc3)C3(C2)CN(C(=O)c2cn[nH]c2)C3)cc1 (stereo not drawn),n
COc1ccc(NC(=O)N2CCc3c(C(=O)NCCN4CCCCCC4)cccc32)cc1,2.8µM
Fc1ccccc1N1CCN(Cc2nnc(-c3ccc4c(c3)OCO4)o2)CC1,n[0.594 µM]
COc1ccc(Nc2oc(-c3ccc(COc4ccccc4)o3)nc2C#N)cc1,n
COc1ccc(Cl)cc1C(=O)NC1CCN(c2cc(-c3ccc(F)cc3)[nH]n2)C1 (stereo not drawn),n
Cc1cc(Nc2cccc(Cl)c2)nc2ccc(NC(=O)c3ccc(F)cc3Cl)cc12,n
COc1ccc(NC(=O)c2cnc3c(c2)N(C(=O)Cc2cccc(C(F)(F)F)c2)CCC3)cn1,n
CCNC(=O)CCC[C@@H]1[C@H]2CCCN3CCC[C@@H](CN1C(C)=O)[C@@H]23,n
CCS(=O)(=O)N1CCCC(Cc2ncc(C)n2Cc2ccc(F)cc2)C1 (stereo not drawn),1.78µM
CCN1C=C(C(=O)O)C(C)=NS1(=O)=O,n
COc1ccc(Cl)cc1NC(=O)Cn1c(-c2ccc(F)cc2)nc(C)c(CCO)c1=O,14µM
C[C@H]1[C@@H]2[C@@H](O)C([C@H](C)C(=O)NCc3cccnc3)CC[C@@]2(C)CC[C@@H]1NC(=O)c1ccc(C#N)cc1 (stereo partly drawn),n
CN(Cc1ccccc1)Cc1cn(C[C@H]2O[C@@H](CC(=O)N3CCCC3)[C@H](O)[C@@H]2O)nn1,n
Cc1cc(F)ccc1-c1[nH]nc2ncc(-c3cnn(C)c3)nc12,n
SMILES,Pf Dd2 growth
Cc1noc(C)c1-c1cc(-c2cccc(O)c2)cn2cncc12,11.2µM
COCC(=O)Nc1ccc(-c2noc([C@@H]3CCCN3Cc3ccc(S(C)(=O)=O)cc3)n2)cn1,n
COc1ccccc1-c1cnc(NC(=O)c2cccnc2)c2c1CCO2,n
CS(=O)(=O)c1ccc(OC[C@H]2C[C@@H](NC(=O)c3cncnc3)[C@H](O)[C@@H]2O)cc1,n
Cc1ccc(C)c(C(=O)N2CCC3(CC2)NC(=O)N(c2ccc(F)cc2)N3)c1,n
Cc1ccc(C2Cn3nnc(C(=O)N4CCN(C(=O)c5ccc(F)cc5)CC4)c3CO2)cc1 (stereo not drawn),n
CC(=O)N(C)Cc1cccc(C(F)(F)F)c1,n
O=C(NCCc1ccccc1)c1ccc2c(c1)N(Cc1ccccc1F)C(=O)c1ccccc1S2=O (stereo not drawn),n
CCOC(=O)c1cc(-c2ccc(C)cc2)n(CC(=O)Nc2ccc(OC)c(Cl)c2)c1C,n
Cc1cnc(-c2ccncc2)n1C1CCN(C(=O)Cc2ccccc2)CC1,n
Cc1nc([C@@H]2CN(C(=O)CCCc3nc4ccccc4[nH]3)C[C@H]2C(N)=O)n[nH]1,n
O=C1NCCCCCCN(S(=O)(=O)c2ccccc2)[C@H]2CCC[C@@H]12,n
CC(=O)N1CC[C@H](c2nc3cc(F)ccc3o2)C1,n
COCCN(Cc1ccccn1)Cc1cc(=O)c2cc(C)cc(C)c2[nH]1,n
CCCn1nc(C)cc1CN(C)C(=O)[C@@H]1CN(C(C)=O)C[C@H]1c1nc(C)no1,n
CCCNC(=O)N1CCCCCC1CN1CCC(OC)CC1 (stereo not drawn),n
CC(C)N1C[C@H](O)C[C@H]1c1nnc2n1CCN(C(=O)CCc1c[nH]c3ccccc13)CC2,n
COc1ccc(CN2CCC3(C2)NC(=O)c2ccccc2CO3)cc1 (stereo not drawn),n
CN(CC1CCOC1)C(=O)Nc1ccccc1 (stereo not drawn),n[5.79 µM]
CC(C)COc1cc(=O)n2c(c1C(=O)NCC1CC1)CCCCC2,n
O=C(Nc1ccc(Cl)cc1)c1cc2c(-c3ccccc3)nn(-c3ccccc3)c2s1,1.1µM
O=C(CCS(=O)(=O)c1cc(Br)cc2c1N(C(=O)C1CC1)CC2)NCc1ccc(Cl)cc1,6.3µM
CCOc1ccc(CNC(=O)CCC(=O)N2CC3CCCN3c3ccccc32)cc1 (stereo not drawn),13µM
CCOCCCNC(=O)c1cc2c(=O)n(C)c3ccccc3c2n1C,n
COCc1nc(C2CCCN(C(=O)c3ccco3)C2)no1 (stereo not drawn),n
SMILES,Pf Dd2 growth
Cc1cc(NC(=O)Nc2csc3c2CCCC3)ccc1Br,13µM
CN(C)c1cccc(C(=O)N2CCNc3cnc(Nc4cccc(C(F)(F)F)c4)nc3C2)c1,7.9µM
O=C(NCc1ccco1)c1cc2n(n1)CC(c1ccc3c(c1)OCO3)OC2 (stereo not drawn),n
CCc1cccc2c(C(CC(=O)N3CCCC3)c3cccc([N+](=O)[O-])c3)c[nH]c12 (stereo not drawn),7.9µM
CN(C)c1ccc(CN[C@H]2CC(C)(C)[C@@H]3C[C@@](C)(O)CC[C@]23CCC(=O)NCc2cccnc2)cc1,n
CN1CCN(C(=O)c2cc3c(s2)CCN(C(=O)c2ccc(Cl)cc2)C3)CC1,11µM
COC1CCC12CCN(C(=O)c1ccc3[nH]ccc3c1)CC2 (stereo not drawn),n
COc1cc2nc(NCc3ccc(C)cc3)n3nc(-c4ccccc4)nc3c2cc1OC,0.1µM
COc1ccccc1N1CCN(C(=O)CSc2nc3ccccc3nc2Cc2ccc(C)cc2)CC1,n
CCOC(=O)Cn1cc2c(c1-c1ccc(Cl)cc1)c(=O)n(C)c(=O)n2C,n
O=C(CCn1ccc(=O)[nH]c1=O)N[C@H](c1ccccn1)C1CC(O)C1 (stereo partly drawn),n
CCOC(=O)C1=C(CN(C)Cc2ccccc2)NC(=O)NC1c1ccc(OC)cc1 (stereo not drawn),n
CC1CCC2(CC1)NC(=O)N(CC(=O)N1CCCCC1)C2=O (stereo not drawn),n
Cc1ccc(C)c(NC(=O)Cn2c(=O)n(Cc3ccc4c(c3)OCO4)c(=O)c3ccc(C(=O)NC4CCCCC4)cc32)c1,n
O=C(NCc1cnc2c(c1)CCC2)C1NCCc2[nH]cnc21 (stereo not drawn),n
O=S(=O)(NC[C@H]1O[C@@H](CO)[C@@H](O)[C@H]1N1CCOCC1)c1cccs1,n
COc1ccccc1CC(=O)N1CCCc2ncc(C(=O)NCCOc3ccccc3)cc21,n
COc1ccc(C(=O)Nc2ccc(-c3noc([C@@H]4CCCN4Cc4ccccc4C)n3)cn2)cc1,n
CC1(C)CN(C(=O)C2CCN(C(=O)C3CCCC3)CC2)CC1(C)O (stereo not drawn),n
CCNC(=O)Nc1ccc(OCC(=O)N2CCCCC2)nc1,n
CN(C)c1ccc(CN2CCC3(C2)NC(=O)c2ccccc2O3)cc1 (stereo not drawn),n

# High-throughput results: PubChem, National Center for Advancing Translational Sciences (NCATS)
